Data as given in PubChem BioAssay (NCATS).
Inconclusive results are not listed. Entries that show only a call come without a potency. Active and inactive are the calls of the source. The call rests on the fitted dose curve; in most records, active means well fitted curve in the direction sought with a large enough effect; inconclusive means small, poorly fitted or top-dose-only effect, or another doubt; inactive means no such curve, though single readings can be large; an effect the other way counts as inactive or inconclusive.

How the values were obtained:
[1] = molecular target: Aldehyde dehydrogenase, mitochondrial (Homo sapiens) (UniProt P05091); assay: qHTS for Inhibitors of the Aldehyde Dehydrogenase Family (ALDH2) Primary screen (AID 2061308); further: nearly all actives have a fitted effect of over 55% in size
[2] = molecular target: Retinaldehyde dehydrogenase 3 (Homo sapiens) (UniProt P47895); assay: qHTS for Inhibitors of the Aldehyde Dehydrogenase Family (ALDH1A3) Primary screen (AID 2061315)

Row | SMILES | Potency [1] | Potency [2]
1 | O=C1CCc2cc(S(=O)(=O)NCc3ccccc3)ccc2N1 | inactive | inactive
2 | Cc1cc(C)nc(NC(=S)N2CCN(c3ncccc3Cl)CC2)c1 | inactive | inactive
3 | COC(=O)c1ccc(NC(=O)c2cc(-c3ccc(C)c(C)c3)nc3ccccc23)cc1 | inactive | inactive
4 | O=C(c1ccc2c(c1)ncn2-c1cccc(Cl)c1)N1CCCCC1 | inactive | inactive
5 | N#CN1CCC(NC(=O)c2ccc(F)cc2)CC1 | inactive | inactive
6 | COc1cnccc1-c1nc(Nc2ccc(F)c(F)c2)c2ccccc2n1 | inactive | inactive
7 | c1nc(NCCc2cnc[nH]2)c2cc(-c3ccoc3)ccc2n1 | inactive | inactive
8 | Cc1cn([C@H]2C[C@H](N[S+](=O)([O-])Cc3ccccc3)[C@@H](CO)O2)c(=O)[nH]c1=O | inactive | inactive
9 | CC(C)Oc1ccccc1C(=O)Nc1nc(-c2ccccc2)cs1 | inactive | inactive
10 | Cc1ccc(C(=O)Nc2ccc(S(=O)(=O)Nc3nccs3)cc2)cc1C | inactive | inactive
11 | FC(F)(F)c1ccccc1-c1nc(NCc2ccc(Cl)c(Cl)c2)c2ccccc2n1 | inactive | inactive
12 | Cc1ccc(S(=O)(=O)Nc2ccc(C(=O)Nc3nc(-c4ccc(Cl)cc4)cs3)cc2)cc1 | inactive | inactive
13 | Cc1cccc(C(=O)NC2CCN(C#N)CC2)c1 | inactive | inactive
14 | COc1ccc(C2Nc3ccccc3C(=O)N2Cc2cccs2)cc1COc1c(C)cc(NC(C)=O)cc1C (stereo not drawn) | inactive | inactive
15 | O=C(Nc1nnc(-c2ccco2)o1)c1ccc(Cl)cc1 | inactive | inactive
16 | COc1ccc(C2Nc3ccccc3C(=O)N2Cc2cccs2)cc1COc1c(C)cccc1C (stereo not drawn) | inactive | inactive
17 | CCCn1c(C)nc2c(NCCCN(C)C)nc(C)nc21 | inactive | inactive
18 | Cc1cccc(-c2csc3ncnc(Sc4nnnn4C)c23)c1 | inactive | inactive
19 | Fc1cccc(CNc2ncnc3ccc(-c4cccnc4)cc23)c1 | inactive | inactive
20 | COc1cccc(-c2ccc3ncnc(NCc4cccc(C)c4)c3c2)c1 | inactive | inactive
21 | COc1ccc(C2=Nn3c(nnc3-c3ccccc3O)SC2)cc1OC | inactive | inactive
22 | Fc1cnc(-c2ccccc2C(F)F)nc1NCc1ccc(-c2ccn[nH]2)cc1 | inactive | inactive
23 | O=[N+]([O-])c1nccn1CO[C@@H](CO)[C@H](O)CO | inactive | inactive

Row | SMILES | Potency [1] | Potency [2]
24 | COC(=O)c1ccccc1NC(=O)c1ccc(F)cc1F | inactive | inactive
25 | C=Cc1cc(F)c(S(=O)(=O)N2CCN(S(=O)(=O)c3ccc4c(c3)OCCO4)CC2)cc1F | inactive | inactive
26 | Cc1cc(C)nc(NC(=S)N2CCN(c3cccc([N+](=O)[O-])c3)CC2)c1 | inactive | inactive
27 | Cc1cccc2oc(NC3=NC(c4[nH]ncc4Cl)C4=C(CCCC4=O)N3)nc12 (stereo not drawn) | inactive | inactive
28 | Cc1ccc(OCCn2c(CCNC(=O)C3CCC3)nc3ccccc32)cc1 | inactive | inactive
29 | O=C(OCc1c(-c2ccccc2)no[n+]1[O-])c1ccccc1 | inactive | inactive
30 | COc1cccc(-n2cnc3cc(C(=O)N4CCCCC4)ccc32)c1 | inactive | inactive
31 | Nc1cccc(S(=O)(=O)Nc2cnccc2C(=O)Nc2nc(-c3ccccc3)cs2)c1 | inactive | inactive
32 | FC(F)(F)c1cccc(N2CCN(C(=S)Nc3ccncc3)CC2)c1 | inactive | inactive
33 | O=C1c2ccccc2C(=O)N1c1ccccn1 | inactive | inactive
34 | C=C1C(=O)O[C@H]2/C=C(/C)[C@@H](OC(C)=O)C/C=C(\C)C[C@@H](OC(=O)/C(=C/C)COC(=O)/C(=C/C)CO)[C@@H]12 | inactive | inactive
35 | O=C(Nc1nnc(COc2ccc(Cl)cc2)s1)c1cccs1 | inactive | inactive
36 | Cc1cc2c(s1)c1cnn(Cc3cc(F)cc(F)c3F)c(=O)c1n2C | inactive | inactive
37 | COc1cc2nc(N3CCN(C(=O)c4ccco4)C4CCCCC43)nc(N)c2cc1OC (stereo not drawn) | inactive | inactive
38 | NC(=O)c1ccc(-c2noc(-c3ccccc3F)n2)cc1 | inactive | inactive
39 | CC(=O)Nc1sc2c(c1-c1cccnc1)CCNC2 | inactive | inactive
40 | O=C(Nc1nc(-c2ccccc2)cs1)c1ccncc1NS(=O)(=O)c1ccc(F)cc1Cl | inactive | inactive
41 | Cc1cc(-c2nnc3n2CCCCCCC3)c(C)n1-c1ccccc1 | inactive | inactive
42 | O=C1Cc2cc(S(=O)(=O)N3CCN(c4ccc(CO)cc4)CC3)ccc2N1 | inactive | inactive
43 | Cc1cc2c(s1)c1cnn(Cc3c(F)ccc(F)c3F)c(=O)c1n2C | inactive | inactive
44 | CCN(CC)CCn1c(-c2ccccc2)nc2c(NC3CCCCC3)nc(C)nc21 | inactive | inactive
45 | CC(C)(C)c1ccc(Nc2nc(C#N)nc(NC3CCCC3)n2)cc1 | inactive | inactive
46 | NC(=O)C1CCN(c2nccc(Cl)n2)CC1 | inactive | inactive

Row | SMILES | Potency [1] | Potency [2]
47 | COc1ccc(-c2nnc3n2N=C(c2c(OC)cccc2OC)CS3)cc1OC | inactive | inactive
48 | CC(=O)c1ccc(-c2csc3ncnc(Sc4nnnn4C)c23)cc1 | inactive | inactive
49 | CCCn1c(-c2ccc(F)cc2)nc2c(NC3CC4CCC(C3)N4C)nc(C)nc21 (stereo not drawn) | inactive | inactive
50 | Cc1cc(NS(=O)(=O)c2ccc(NC(=O)Cc3ccc(C)c(C)c3)cc2)no1 | inactive | inactive
51 | C[S+](=O)([O-])c1ccc(-c2ccc(=O)n(CC(=O)NCCc3ccccc3)n2)cc1 | inactive | inactive
52 | Cc1ccc(CNc2ncnc3ccc(-c4ccc(C(=O)N(C)C)o4)cc23)o1 | inactive | inactive
53 | Cc1cc(C)nc(NC(=S)N2CCN(c3ncnc4ccccc34)CC2)c1 | inactive | inactive
54 | Cn1nnnc1Sc1ncnc2scc(-c3ccccc3Cl)c12 | inactive | inactive
55 | COc1cccc(C2c3c(ncn(-c4ccccn4)c3=N)Oc3ccc4ccccc4c32)c1 (stereo not drawn) | inactive | inactive
56 | Cc1cc(C)nc(NC(=S)N2CCN(c3ccc4occc4c3)CC2)c1 | inactive | inactive
57 | COc1cccc(-c2nnc3n2N=C(c2c(OC)cccc2OC)CS3)c1OC | inactive | inactive
58 | O=C(Nc1ccc([S+](=O)([O-])Nc2nccs2)cc1)c1ccn[nH]1 | inactive | inactive
59 | COc1cccc(NC(=S)N2CCN(c3cc(Cl)cc(Cl)c3)CC2)n1 | inactive | inactive
60 | CNc1oc(-c2ccc3cnccc3c2)nc1C#N | inactive | inactive
61 | O=[S+]([O-])(c1ccc(OC(F)(F)F)cc1)N1CCN([S+](=O)([O-])c2ccc3c(c2)OCCO3)CC1 | inactive | inactive
62 | COc1ccc(NC(=O)C2=C(C)NC(Nc3nc4ccccc4o3)=NC2c2ccccc2Br)cc1 (stereo not drawn) | inactive | inactive
63 | COC(=O)C1=CC[C@H](c2ccc(C)cc2)N(S(=O)(=O)c2ccc(C)cc2)[C@@H]1c1ccc(C(C)(C)C)cc1 | inactive | inactive
64 | Cc1nc(N2CCOCC2)c2nc(-c3ccccc3)n(CC3CCN(C)CC3)c2n1 | inactive | inactive
65 | O=C1CCCC2=C1C(c1[nH]ncc1Cl)NC(=NCCc1cccnc1)N2 (stereo not drawn) | inactive | inactive
66 | COC(=O)C12C(=O)C(C)=C(O)C1(C)C(C)=CC1C3(CO)CCC(O)C(C)(C)C3CCC12C (stereo not drawn) | inactive | inactive
67 | Cc1ccc(-c2cc(C(=O)Nc3ccc(S(=O)(=O)NCc4nccs4)cc3)c3ccccc3n2)cc1C | inactive | inactive
68 | Cc1ccc(OCCn2c(CCNC(=O)C3CCNCC3)nc3ccccc32)cc1 | inactive | inactive
69 | O=C(NCCc1nc2ccccc2n1CCO)C1CCCCC1 | inactive | inactive

Row | SMILES | Potency [1] | Potency [2]
70 | Brc1cnc2nc(SCc3ccccn3)[nH]c2c1 | inactive | inactive
71 | Cc1cc(C)n2ncc(C(=O)Nc3ccccc3Sc3ccccc3)c2n1 | inactive | inactive
72 | CCc1nnc(NS(=O)(=O)c2ccc(NC(=S)NC(=O)/C=C/c3ccc(F)cc3)cc2)s1 | inactive | inactive
73 | CC(=O)Nc1ccc(S(=O)(=O)Nc2ccc(C)c(C)c2)cc1 | inactive | inactive
74 | C#CCOc1cccc(-c2nnc3n2N=C(c2ccc(OC)c(OCC(C)=O)c2)CS3)c1 | inactive | inactive
75 | CCCn1c(-c2ccc(F)cc2)nc2c(N3CCC(N(C)C)C3)nc(C)nc21 (stereo not drawn) | inactive | inactive
76 | Cc1ccc(-c2cc(C(=O)N3CC[S+](=O)([O-])CC3)c3ccccc3n2)cc1C | inactive | inactive
77 | COc1cccc(C2N=C(Nc3nc4ccccc4o3)NC3=C2C(=O)CCC3)c1 (stereo not drawn) | inactive | inactive
78 | O=C(NC1CCCc2c1cnn2-c1ccc(F)cc1F)c1ccn[nH]1 (stereo not drawn) | inactive | inactive
79 | O=C(Nc1ccc(S(=O)(=O)Nc2nccs2)cc1)c1ccnc(-c2ccccc2)c1 | inactive | inactive
80 | Cc1cc(C)nc(NC(=S)N2CCN(C3=Nc4ccccc4Oc4ccccc43)CC2)c1 | inactive | inactive
81 | Cc1ccc(-c2cc(C(=O)N(C)c3ccccc3)c3ccccc3n2)cc1C | inactive | inactive
82 | Cc1cnc(-c2ccccc2C(C)C)nc1NCC1CCN(C2COC2)CC1 | inactive | inactive
83 | O=C(O)c1ccc2c(c1)C(=O)N([C@@H](Cc1ccc(O)cc1)C(=O)O)C2=O | inactive | inactive
84 | CN(CC(F)(F)F)c1nc(NCc2ccc(-c3cccnc3)cc2)c2ccccc2n1 | inactive | inactive
85 | CNc1oc(-c2cccc(Cl)c2Cl)nc1C#N | inactive | inactive
86 | O=C(OCC#CCSc1nnc(-c2cccc3ccccc23)o1)c1ccc(F)nc1 | inactive | inactive
87 | c1ccc(CNc2nc(-c3cccs3)nc3ccccc23)cc1 | inactive | inactive
88 | COc1ccc(Oc2c(Cl)cnn(-c3cc(C)cc(C)c3)c2=O)cc1 | inactive | inactive
89 | CCCC1CCN(C(=O)CC(c2ccc3c(c2)OCO3)c2c(O)cc(OC)cc2OC)C1 (stereo not drawn) | inactive | inactive
